Reference: article PMC9911399, “Two distinct binding modes provide the RNA-binding protein RbFox with extraordinary sequence specificity”
Residue numbers refer to the chain shown, from its start. Over roughly 16,000 sequences, “ka relative to ugcaugu” has its median near 0.096; the highest 2% begin near 0.35. The full list was thinned out, with the highest values kept by preference.

T1: RBFOX1 RRM RbFoxmut (Fox-RRM*) (Homo sapiens, UniProt Q9NWB1 109-208, R118D;E147R;N151S;E152T)
T1 sequence: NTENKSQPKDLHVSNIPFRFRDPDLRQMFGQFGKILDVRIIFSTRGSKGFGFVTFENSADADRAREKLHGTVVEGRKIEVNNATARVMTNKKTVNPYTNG

B1: CGAUCAG (DNA:RNA)
RNA: GGGAGACCGGAAUUCAGAUUGUCCCGAUCAGUUAAAUCCCGUCGUAGCCACCA
DNA 1: CAATCTGAATTCCGGTCTCCC
DNA 2: TGGTGGCTACGACGGGATT
B2: AUUGUAA (DNA:RNA)
RNA: B1 RNA with C25A, G26U, A27U, U28G, C29U, G31A
DNA 1: CAATCTGAATTCCGGTCTCCC
DNA 2: TGGTGGCTACGACGGGATT
B3: UUUGUUC (DNA:RNA)
RNA: GGGAGACCGGAAUUCAGAUUGUCCUUUGUUCUUAAAUCCCGUCGUAGCCACCA
DNA 1: CAATCTGAATTCCGGTCTCCC
DNA 2: TGGTGGCTACGACGGGATT
B4: GCGCGAC (DNA:RNA)
RNA: B1 RNA with C25G, G26C, A27G, U28C, C29G, G31C
DNA 1: CAATCTGAATTCCGGTCTCCC
DNA 2: TGGTGGCTACGACGGGATT
B5: UUAAGCC (DNA:RNA)
RNA: B3 RNA with U27A, G28A, U29G, U30C
DNA 1: CAATCTGAATTCCGGTCTCCC
DNA 2: TGGTGGCTACGACGGGATT
B6: CCCGAUC (DNA:RNA)
RNA: B3 RNA with U25C, U26C, U27C, U29A
DNA 1: CAATCTGAATTCCGGTCTCCC
DNA 2: TGGTGGCTACGACGGGATT
B7: CUUCGGU (DNA:RNA)
RNA: B3 RNA with U25C, G28C, U29G, U30G, C31U
DNA 1: CAATCTGAATTCCGGTCTCCC
DNA 2: TGGTGGCTACGACGGGATT
B8: AAGGCAA (DNA:RNA)
RNA: B1 RNA with C25A, G26A, A27G, U28G, G31A
DNA 1: CAATCTGAATTCCGGTCTCCC
DNA 2: TGGTGGCTACGACGGGATT
B9: AAAAUGC (DNA:RNA)
RNA: B3 RNA with U25A, U26A, U27A, G28A, U30G
DNA 1: CAATCTGAATTCCGGTCTCCC
DNA 2: TGGTGGCTACGACGGGATT
B10: UGAAUGA (DNA:RNA)
RNA: B1 RNA with C25U, U28A, C29U, A30G, G31A
DNA 1: CAATCTGAATTCCGGTCTCCC
DNA 2: TGGTGGCTACGACGGGATT
B11: UGAUGAA (DNA:RNA)
RNA: B1 RNA with C25U, C29G, G31A
DNA 1: CAATCTGAATTCCGGTCTCCC
DNA 2: TGGTGGCTACGACGGGATT
B12: AGAAUGC (DNA:RNA)
RNA: B1 RNA with C25A, U28A, C29U, A30G, G31C
DNA 1: CAATCTGAATTCCGGTCTCCC
DNA 2: TGGTGGCTACGACGGGATT
B13: AGAUUGC (DNA:RNA)
RNA: B1 RNA with C25A, C29U, A30G, G31C
DNA 1: CAATCTGAATTCCGGTCTCCC
DNA 2: TGGTGGCTACGACGGGATT
B14: UGAUUGA (DNA:RNA)
RNA: B1 RNA with C25U, C29U, A30G, G31A
DNA 1: CAATCTGAATTCCGGTCTCCC
DNA 2: TGGTGGCTACGACGGGATT
B15: UCGUUCG (DNA:RNA)
RNA: B1 RNA with C25U, G26C, A27G, C29U, A30C
DNA 1: CAATCTGAATTCCGGTCTCCC
DNA 2: TGGTGGCTACGACGGGATT
B16: AGCCUAC (DNA:RNA)
RNA: B1 RNA with C25A, A27C, U28C, C29U, G31C
DNA 1: CAATCTGAATTCCGGTCTCCC
DNA 2: TGGTGGCTACGACGGGATT
B17: CCUGUCC (DNA:RNA)
RNA: B3 RNA with U25C, U26C, U30C
DNA 1: CAATCTGAATTCCGGTCTCCC
DNA 2: TGGTGGCTACGACGGGATT
B18: GAUUAGG (DNA:RNA)
RNA: B1 RNA with C25G, G26A, A27U, C29A, A30G
DNA 1: CAATCTGAATTCCGGTCTCCC
DNA 2: TGGTGGCTACGACGGGATT
B19: CGCAGCG (DNA:RNA)
RNA: B1 RNA with A27C, U28A, C29G, A30C
DNA 1: CAATCTGAATTCCGGTCTCCC
DNA 2: TGGTGGCTACGACGGGATT
B20: UGUUGCC (DNA:RNA)
RNA: B3 RNA with U26G, G28U, U29G, U30C
DNA 1: CAATCTGAATTCCGGTCTCCC
DNA 2: TGGTGGCTACGACGGGATT
B21: UGCUGCC (DNA:RNA)
RNA: B1 RNA with C25U, A27C, C29G, A30C, G31C
DNA 1: CAATCTGAATTCCGGTCTCCC
DNA 2: TGGTGGCTACGACGGGATT
B22: AUUGCCU (DNA:RNA)
RNA: B3 RNA with U25A, U29C, U30C, C31U
DNA 1: CAATCTGAATTCCGGTCTCCC
DNA 2: TGGTGGCTACGACGGGATT
B23: UUGCCUG (DNA:RNA)
RNA: B3 RNA with U27G, G28C, U29C, C31G
DNA 1: CAATCTGAATTCCGGTCTCCC
DNA 2: TGGTGGCTACGACGGGATT
B24: AUUUGCC (DNA:RNA)
RNA: B3 RNA with U25A, G28U, U29G, U30C
DNA 1: CAATCTGAATTCCGGTCTCCC
DNA 2: TGGTGGCTACGACGGGATT
B25: UGCCUUG (DNA:RNA)
RNA: B3 RNA with U26G, U27C, G28C, C31G
DNA 1: CAATCTGAATTCCGGTCTCCC
DNA 2: TGGTGGCTACGACGGGATT
B26: UGGCCUG (DNA:RNA)
RNA: B1 RNA with C25U, A27G, U28C, A30U
DNA 1: CAATCTGAATTCCGGTCTCCC
DNA 2: TGGTGGCTACGACGGGATT
B27: UGUAGCC (DNA:RNA)
RNA: B3 RNA with U26G, G28A, U29G, U30C
DNA 1: CAATCTGAATTCCGGTCTCCC
DNA 2: TGGTGGCTACGACGGGATT
B28: UGGCCUC (DNA:RNA)
RNA: B3 RNA with U26G, U27G, G28C, U29C
DNA 1: CAATCTGAATTCCGGTCTCCC
DNA 2: TGGTGGCTACGACGGGATT
B29: UGCCUCC (DNA:RNA)
RNA: B3 RNA with U26G, U27C, G28C, U30C
DNA 1: CAATCTGAATTCCGGTCTCCC
DNA 2: TGGTGGCTACGACGGGATT
B30: UGUGGCC (DNA:RNA)
RNA: B3 RNA with U26G, U29G, U30C
DNA 1: CAATCTGAATTCCGGTCTCCC
DNA 2: TGGTGGCTACGACGGGATT
B31: CAUUGCC (DNA:RNA)
RNA: B1 RNA with G26A, A27U, C29G, A30C, G31C
DNA 1: CAATCTGAATTCCGGTCTCCC
DNA 2: TGGTGGCTACGACGGGATT

The binders below were run against T1, RBFOX1 RRM RbFoxmut (Fox-RRM*) (assay: EMSA; HiTS-Eq, 1 nM pool, 10 min; buffer printed only for the single-RNA assays: 10 mM Tris pH 7.5, 150 mM NaCl, 3.4 mM EDTA, 0.001% NP-40, 30 C). Settings: tags: His6 N-terminal (pET28a); label: 5' 32P.
In short: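 These values rest on relative association constants, computed from read-count changes of each RNA species versus the control reaction and normalised to the cognate motif. Reads came from free RNA recovered by 8% native PAGE after purified RbFox RRM (wild type or mutant) at increasing concentrations was equilibrated for 10 min in 50 µL with 1 nM of a 5′-radiolabelled pool with 7 randomized nucleotides and DNA-annealed flanks.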
B1 was tested, and the binding signal was 0.0789 KA relative to UGCAUGU.
For B2, the binding signal was 0.154 KA relative to UGCAUGU.
B3 was tested, and the binding signal was 0.0935 KA relative to UGCAUGU.
In the case of B4, the binding signal is reported as 0.0897 KA relative to UGCAUGU.
In the case of B5, the binding signal is reported as 0.106 KA relative to UGCAUGU.
For B6, the binding signal was 0.0576 KA relative to UGCAUGU.
In the case of B7, the binding signal is reported as 0.095 KA relative to UGCAUGU.
B8 was tested, and the binding signal was 0.061 KA relative to UGCAUGU.
For B9, the binding signal was 0.0633 KA relative to UGCAUGU.
In the case of B10, the binding signal is reported as 0.46 KA relative to UGCAUGU.
B11 was tested, and the binding signal was 0.122 KA relative to UGCAUGU.
For B12, the binding signal was 0.408 KA relative to UGCAUGU.
With B13 the binding signal was 0.14 KA relative to UGCAUGU.
With B14 the binding signal was 0.209 KA relative to UGCAUGU.
For B15, the binding signal was 0.218 KA relative to UGCAUGU.
In the case of B16, the binding signal is reported as 0.0767 KA relative to UGCAUGU.
In the case of B17, the binding signal is reported as 0.074 KA relative to UGCAUGU.
With B18 the binding signal was 0.0809 KA relative to UGCAUGU.
In the case of B19, the binding signal is reported as 0.135 KA relative to UGCAUGU.
With B20 the binding signal was 0.296 KA relative to UGCAUGU.
B21 was tested, and the binding signal was 0.298 KA relative to UGCAUGU.
For B22, the binding signal was 0.108 KA relative to UGCAUGU.
For B23, the binding signal was 0.377 KA relative to UGCAUGU.
With B24 the binding signal was 0.257 KA relative to UGCAUGU.
For B25, the binding signal was 1.27 KA relative to UGCAUGU.
B26 was tested, and the binding signal was 0.359 KA relative to UGCAUGU.
With B27 the binding signal was 0.141 KA relative to UGCAUGU.
For B28, the binding signal was 0.106 KA relative to UGCAUGU.
In the case of B29, the binding signal is reported as 0.155 KA relative to UGCAUGU.
B30 was tested, and the binding signal was 0.263 KA relative to UGCAUGU.
In the case of B31, the binding signal is reported as 0.374 KA relative to UGCAUGU.
